Test results taken from ChEMBL document CHEMBL3988442, “University of Dundee, Small-Polar-MMV Screening Library” (2021).

Assays:
[1] = target: T1, Aspartate--tRNA(Asp/Asn) ligase (Mycobacterium tuberculosis (strain ATCC 25618 / H37Rv)) (UniProt P9WFW3); assay: Assay for Asp RNA synthetase-1 from Mycobacterium tuberculosis; format: functional; design: scale not given: direction of the effect not stated beside the values; conditions: 30 µM; further: in the data most compounds retested in dose-response had high values
T1 sequence (whole entry): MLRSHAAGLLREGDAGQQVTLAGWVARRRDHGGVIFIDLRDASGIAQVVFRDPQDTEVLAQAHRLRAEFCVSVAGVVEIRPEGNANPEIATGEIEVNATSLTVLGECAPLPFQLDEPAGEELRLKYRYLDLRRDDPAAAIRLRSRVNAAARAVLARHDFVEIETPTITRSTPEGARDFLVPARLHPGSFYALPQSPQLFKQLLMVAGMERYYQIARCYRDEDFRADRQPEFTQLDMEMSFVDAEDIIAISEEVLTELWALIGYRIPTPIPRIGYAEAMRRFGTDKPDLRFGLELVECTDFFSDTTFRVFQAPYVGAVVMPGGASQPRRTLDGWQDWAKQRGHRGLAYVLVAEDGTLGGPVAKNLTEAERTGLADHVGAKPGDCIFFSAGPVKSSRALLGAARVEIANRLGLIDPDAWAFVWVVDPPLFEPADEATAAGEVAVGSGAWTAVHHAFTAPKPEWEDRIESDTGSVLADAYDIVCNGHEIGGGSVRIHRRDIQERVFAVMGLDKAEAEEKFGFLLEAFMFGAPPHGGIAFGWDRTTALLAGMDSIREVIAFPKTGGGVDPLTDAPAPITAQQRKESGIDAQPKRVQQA

[2] = target: Shiga toxin 2 (Escherichia coli O157:H7) (UniProt P09385+P09386); assay: E. coli 0.157:H7 Shiga Toxin SOP - stx2 screening assay; format: functional; design: scale not given: direction of the effect not stated beside the values; conditions: 30 µM

Row | Structure (SMILES) | Percent Effect [1] | Percent Effect [2]
1 | CN(Cc1ccco1)Cc1ccccc1CNC(=O)c1cc[nH]n1 | 0.435% | 9.38%
2 | N#CC1(C(=O)N2CCN(Cc3cscn3)CC2)CCCC1 | -0.171% | 9.21%
3 | Cc1cc(C(=O)NCc2ccnc(N3CCN(C)CC3)c2)c(C)s1 | -3.03% | -30.4%
4 | Cc1ccc(CN2CCC(F)(F)C3(CCN(c4cnccn4)C3)C2)o1 (configuration not stated) | 5.56% | -6.62%
5 | Cc1ccc(NC(=O)NCCCc2n[nH]c(N)c2C#N)cc1 | 1.26% | -18.4%
6 | CCn1ccnc1CN1CCC(CCC(=O)Nc2ccccc2Cl)CC1 | -0.673% | -30.9%
7 | CC(NC(=O)CSCC(=O)Nc1ccccc1)c1ccccc1 (configuration not stated) | 3.01% | 16.8%
8 | Cc1cc(N2CCCC2c2cnccn2)ncn1 (configuration not stated) | 0.908% | 9.94%
9 | CN1CCCc2cc(CNC(=O)c3ccc(NC4CC4)nc3)ccc21 | -3.1% | -12.6%
10 | COc1cccc(CN2CCCC3(CCN(C(=O)[C@H]4CCCO4)C3)C2)c1 (some centres not stated) | 2.84% | 5.38%
11 | CCn1nc(C(C)C)cc1C(=O)NCCCOC | -1.73% | 3.47%
12 | CCc1nc(CN2CCCC(NCc3ncc(C(C)(C)C)o3)C2)no1 (configuration not stated) | 5.85% | 2.13%
13 | CC(C)(C)n1ncc2c1NC(=O)CC2c1ccc(OCC(N)=O)cc1 (configuration not stated) | -2.88% | 21.3%
14 | Cc1ccc2oc(C(=O)N3CCC(C(=O)N4CCCC4)CC3)cc2n1 | 1.57% | -16.4%
15 | COc1cccc(C2CCCN2C(=O)c2cc3c([nH]c2=O)CCC3)c1 (configuration not stated) | 1.28% | -5.59%
16 | CN1CCOC(CNC(=O)CCCOc2ccccc2F)C1 (configuration not stated) | -5.14% | -33.1%
17 | CS(=O)(=O)N1CCc2nc(NC(=O)Nc3c(F)cccc3F)sc2C1 | -4.11% | 4.52%
18 | O=C(COc1coc(CN2CCCCC2)cc1=O)NCc1ccccc1 | 10.2% | -39.3%
19 | O=C(NCCN1CCc2ccccc2C1)c1scnc1Cl | 1.6% | -3.31%
20 | Cc1nn(C)c(N(C)C)c1CNCC(O)COc1ccccc1 (configuration not stated) | -5.92% | -12%
21 | CC(C)NC(=O)N1CCN(Cc2ccccn2)CC2(CC(=O)N(C)C2)C1 (configuration not stated) | -0.228% | -14.2%
22 | Cc1ccccc1CN1CCCN(C2CCOC2=O)CC1 (configuration not stated) | -0.409% | 15%
23 | Cc1nnc(N2CCCC3(CN(Cc4ccc(C)s4)CCO3)C2)o1 (configuration not stated) | 0.479% | -45.3%
24 | Cc1ccc(F)cc1C(=O)N1C[C@@H](CN2CCOCC2)[C@@H](CO)C1 | -3.12% | 19.3%
25 | CC1c2ncc(COc3cccnc3)n2CCN1C(=O)C1=CCCC1 (configuration not stated) | -4.09% | -30.8%
26 | Cc1csc2ncc(-c3ccnc(N4CCCC[C@@H]4CO)n3)c(=O)n12 | -2.34% | -17.1%

Row | Structure (SMILES) | Percent Effect [1] | Percent Effect [2]
27 | CCn1nc(-c2ccccc2F)ccc1=O | 0.691% | -6.78%
28 | Cc1cnc2c(c1NCc1ccncc1)c(=O)n(C)c(=O)n2C | -5.41% | 1.78%
29 | CCOCCn1c(=O)[nH]c2cc(C(=O)N(C)CCc3cn[nH]c3)ccc21 | 0.279% | -26.7%
30 | CN1CCN(Cc2cccnc2)C2(CCN(c3ncc(F)cn3)C2)C1=O (configuration not stated) | 4.87% | -19.6%
31 | O=C(N1CCCC1)N1CCO[C@H]2[C@@H](Oc3ccccn3)CC[C@@H]21 | -4.07% | -9.25%
32 | O=C(NCC1CC1)[C@H]1C[C@H]2OCC[C@H]2N(Cc2ccoc2)C1 | 2.61% | -11.8%
33 | COCCN1C[C@@H]2CN(c3ncccn3)C[C@@H]2C1=O | 0.324% | -15.3%
34 | O=C(Cn1cc(I)cn1)Nc1cccnc1 | 1.95% | -36.6%
35 | CNC(=O)C1CCN(C(=O)c2cccn2Cc2cccs2)CC1 | 0.91% | 11.1%
36 | O=C1C(NCc2nnc3n2CCCC3)CCCN1c1cccc(F)c1 (configuration not stated) | 0.344% | -64.6%
37 | O=C(NCc1ccccc1-n1cccn1)N1CCN2CCCCC2C1 (configuration not stated) | -6.8% | 3.68%
38 | Cc1cc(C)n(C2CN(CC(=O)NCC(C)(C)N3CCOCC3)C2)n1 | -2.72% | -13.3%
39 | CN(C)CC(=O)N1CCOC2(CCCN(c3ncccc3F)C2)C1 (configuration not stated) | 1.93% | -5.68%
40 | CCN1CCC(NC(=O)CN2CCc3c(nc(C4CC4)n3C)C2)CC1 | -3.88% | 7.04%
41 | CC(Cn1cccn1)NC(=O)N1CCN(Cc2cccs2)CC1 (configuration not stated) | -5.57% | -23.7%
42 | O=C(CCc1cccs1)N1CCCCC1Cn1cccn1 (configuration not stated) | -2.77% | 1.06%
43 | CC(C)c1nc(CN2CCN(C(C)c3nc(C4CC4)no3)CC2)no1 (configuration not stated) | -2.84% | 5.21%
44 | O=S(=O)(c1cccs1)N1CCCn2cnc(CN3CCCC3)c2C1 | 6.2% | -4.47%
45 | Cc1nc(-c2ccc(Cl)s2)sc1C(=O)NCCS(N)(=O)=O | -0.408% | -17.2%
46 | CC(C)S(=O)(=O)NCC1CCCN(C(=O)c2cccnc2)C1 (configuration not stated) | -0.834% | -4.9%
47 | Cc1nn(C)c(C)c1CCC(=O)N1CCCC1Cn1cccn1 (configuration not stated) | -0.943% | 2.75%
48 | Cc1noc(C2CCN(C(=O)CN(C)c3ccc(Cl)cn3)CC2)n1 | -1.59% | -21.6%
49 | CC(OCC(F)(F)F)C(=O)N1CCN(S(C)(=O)=O)CC1 (configuration not stated) | -0.604% | -10.8%
50 | CC(C)c1cc(C(=O)N2CCN(Cc3ccsc3)CC2)n[nH]1 | -1.06% | 9.72%
51 | c1ccc2c(N3CCCC3Cn3cccn3)ncnc2c1 (configuration not stated) | 0% | -23.1%
